Shown are actives, neighbours in structure and some others; about 12% of the full set was active somewhere.
JMJD2A Tudor inh – qHTS Assay for Inhibitors of JMJD2A-Tudor Domain | 390,000 compounds, 4.4% hits | AlphaScreen JMJD2A-Tudor / H3K4me3 peptide binding | Potency, µM (titrated, usually from 114 µM), hits mostly inhibitors; also: nearly all actives have a fitted effect of over 50% in size
Sfp PPTase inh – qHTS Assay for Inhibitors of Bacillus subtilis Sfp phosphopantetheinyl transferase (PPTase); 4'-phosphopantetheinyl transferase ffp (Bacillus subtilis), Q9F4F7; Biochemical Sfp PPTase activity, qHTS; Potency, µM, actives largely listed as inhibitors; 310,000 compounds, 3.5% hits;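 also: the enzyme is Sfp with the accession as filed and its product quenches rhodamine fluorescence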
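Step 1, compound plus 15 nM Sfp-PPTase, 15 min, room temperature. Step 2, add rhodamine-CoA (5 uM) and BHQ-2-YbbR (12.5 uM). Step 3, read 525/598 nm fluorescence at 0 and 30 min.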
G9a inh – qHTS Assay for Inhibitors of Histone Lysine Methyltransferase G9a; Potency, µM (highest dose often 102 µM), most hits filed as inhibitors; 350,000 compounds, 8.8% hits; G9a H3K9 monomethylation, AlphaScreen, 2 h; Histone-lysine N-methyltransferase EHMT2 (Homo sapiens), Q96KQ7; also: nearly all actives have a fitted effect of over 75% in size
Target sequence (Q96KQ7 913-1193 limits assumed): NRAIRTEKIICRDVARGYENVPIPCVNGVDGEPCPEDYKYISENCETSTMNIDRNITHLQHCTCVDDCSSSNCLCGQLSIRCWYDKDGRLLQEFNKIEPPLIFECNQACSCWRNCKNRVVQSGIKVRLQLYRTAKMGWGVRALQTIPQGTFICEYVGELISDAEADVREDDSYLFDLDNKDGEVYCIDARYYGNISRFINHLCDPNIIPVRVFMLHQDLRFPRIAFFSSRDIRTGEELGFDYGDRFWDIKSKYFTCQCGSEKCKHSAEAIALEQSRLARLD
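AlphaScreen detection with an anti-monomethyl H3K9 antibody quantified product after a 2 h room-temperature reaction containing 500 nM biotinylated H3K9 peptide, 20 µM SAM and 20 nM enzyme, which had been preincubated 15 min with compound.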
L3MBTL1 inh – qHTS Assay for the Inhibitors of L3MBTL1; AlphaScreen L3MBTL1–H3K9me1 peptide binding; Potency, µM (series often up to 57.1 µM), hits mostly inhibitors; 230,000 compounds, 0.66% hits; also: nearly all actives have a fitted effect of over 60% in size
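L3MBTL1 50 nM + b-AHA-H3(1-15)K9me1 75 nM, 30 min RT; compound added, 30 min RT; streptavidin donor/Ni-chelate acceptor beads 10 ug/mL each final, 30 min RT dark; AlphaScreen read.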
BAZ2B block – qHTS Assay for Inhibitors of BAZ2B. 360,000 compounds, 4.4% hits. Bromodomain adjacent to zinc finger domain protein 2B (Homo sapiens), Q9UIF8. AlphaScreen BAZ2B-H3K14Ac peptide displacement. Potency, µM (titrated, usually from 114 µM), actives largely listed as inhibitors; also: nearly all actives have a fitted effect of over 60% in size
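AlphaScreen displacement of biotin-H3(5-23)K14Ac peptide (50 nM final) from BAZ2B (50 nM final) in PBS pH 7.4, 0.01% Tween-20; complex preformed 30 min RT, then compounds (top 110 uM) 30 min RT, beads 20 min dark.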
HP1b binding inh – HTS for Inhibitors of HP1-beta Chromodomain Interactions with Methylated Histone Tails | AlphaScreen HP1-beta / biotin-H3K9me3 peptide binding | Potency, µM (top dose mostly 114 µM), hits mostly inhibitors | 390,000 compounds, 0.56% hits | AID 540317, 2011; also: nearly all actives have a fitted effect of over 70% in size
Target sequence (P83916 whole entry, looked up): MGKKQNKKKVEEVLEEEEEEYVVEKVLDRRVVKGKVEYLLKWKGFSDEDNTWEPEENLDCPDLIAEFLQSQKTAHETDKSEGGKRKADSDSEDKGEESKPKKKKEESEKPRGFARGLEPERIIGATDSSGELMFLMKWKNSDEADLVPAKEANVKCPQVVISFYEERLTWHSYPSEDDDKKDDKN
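HP1-beta protein (50 nM final) preincubated 30 min at room temperature with biotinylated H3(1-18)K9me3 peptide (50 nM) in PBS pH 7.4, 0.01% Tween-20, then compound added for 30 min. AlphaScreen streptavidin donor/nickel chelate acceptor beads (10 ug/mL final), 30 min dark, luminescence read.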
A number is an active result; n = inactive; u = inconclusive; x = no result given; [ ] = dose if it differs, or a comment. Calls follow the shape of the dose curve; as a rule, active = well fitted curve in the direction sought with a large enough effect; inconclusive = small, poorly fitted or top-dose-only effect, or another doubt; inactive = no such curve, though single readings can be large; an effect the other way counts as inactive or inconclusive.

SMILES | JMJD2A Tudor inh | Sfp PPTase inh | G9a inh | L3MBTL1 inh | BAZ2B block | HP1b binding inh
CC12CCC(C(=O)NCc3cccnc3)(OC1=O)C2(C)C (stereo not given) | n | n | n | n[11.4 µM] | n | n
COc1ccc(CCNCC(O)COc2cccc(Br)c2)cc1 (stereo not given) | n | n | n | x | n | n
CN1CC[C@@]2(CCCN(C(=O)c3cccn3C)C2)C1 | x | n | n[12.7 µM] | x | x | x
Cc1ccc(NC(=S)N(CCCN2CCOCC2)Cc2ccco2)cc1C | n | n | n | n | u | n
CC(=O)Nc1ccc(S(=O)(=O)NCC(CCC(=O)O)C(F)(F)F)cc1 (stereo not given) | 16µM | n | n | n | n | n
CCn1nc(NS(=O)(=O)c2ccccc2[N+](=O)[O-])c2cc3cccc(C)c3nc21 | u | n | u | x | u | n
Cc1sc2ncnc(N3CCN(Cc4ccccc4)CC3)c2c1-c1ccccc1 | u | n | n | x | 31.6µM | u
CC(=O)c1c(C)n([O-])c2cc(F)c(F)cc2[n+]1=O | n | n | n | n | n | n
COc1ccc2c(c1)[C@]1(C)CCC(=O)C[C@H]1CC2 | x | n | x | x | x | x
CCC[C@@H]1C[C@@]1(CCC)C(NP(=O)(c1ccccc1)c1ccccc1)c1ccc(Cl)cc1 (stereo not given in full) | x | n | x | x | x | x
C[C@H]1C[C@@H]2[C@H]3CCC4=CC(=O)C=C[C@@]4(C)[C@@]3(Cl)[C@@H](O)C[C@]2(C)[C@]1(OC(=O)c1ccco1)C(=O)CCl | x | 35µM | n[21.5 µM] | x | x | x
O=C(CCNc1ccc(Br)cc1)c1cccc([N+](=O)[O-])c1 | 20µM | n | 3.2µM | n | u | 79µM
COc1ccc(CNc2nc3ccccc3n2CCN2CCCCC2)cc1 | n | n | u | n[11.4 µM] | n | n
CCCCN(C)CCNC(=O)C1CCN(c2nc3ccc(CC)cc3s2)CC1 | n | x | n | x | n | n
C#CCNc1c2c(nc3nnnn13)CCCC2 | n | n | n | n | n | n
C=CCN1C(=O)/C(=C\c2cccc(OC(=O)c3ccco3)c2)SC1=S | n | n | 79µM | x | n | n
CCc1ccc(/C(C)=N\Nc2ccc([N+](=O)[O-])cc2)cc1 | n | n | n[0.501 µM] | n | n | n
Cc1cc(C)nc(SCc2ccc(C(=O)N/N=C/c3ccco3)cc2)n1 | n | u | 40µM | x | u | n
Cc1cccc(Nc2nnc(-c3ccc(N4CCOCC4)c([N+](=O)[O-])c3)c3ccccc23)c1 | u | n | 10µM | n | u | n
CCSc1ccc2c(c1)N(CCCN1CCN(C)CC1)c1ccccc1S2 | 40µM | n | 14µM | n | 35µM | u
O=C(Nc1cccc(S(=O)(=O)NC2=NCCCCC2)c1)c1cc(-c2ccc(Cl)cc2)nc2ccccc12 | n | n | n | n | n | n
Cc1ccc2c(c1)c(N=NC(N)=S)c(O)n2Cc1ccccc1 | n | n | n | n | n | n
COc1cccc(Nc2ncc3nc(-c4ccc(Cl)cc4)c(=O)n(C4CC4)c3n2)c1 | x | n | n[0.501 µM] | x | x | x
Cc1cc(C)c(NC(=O)CSc2nc3nc(C)cc(C)n3n2)c(C)c1 | n | x | n | x | n | n
CC(C)c1cc(NCC2CCCO2)n2c(nc3ccccc32)c1C#N (stereo not given) | n | n | n | x | n | n
SMILES | JMJD2A Tudor inh | Sfp PPTase inh | G9a inh | L3MBTL1 inh | BAZ2B block | HP1b binding inh
CN(C)Cc1nc2ccccc2c(=O)n1Cc1nc(-c2cc3ccccc3o2)cs1 | 50.1µM | u | u | n | u | n
Cc1ccc(/C=C2\SC(=S)N(CCCC(=O)Nc3cccc(C(=O)O)c3)C2=O)cc1 | 40µM | n | n | x | n | u
CCC(C)c1cc([N+](=O)[O-])cc([N+](=O)[O-])c1OC(=O)OC(C)C (stereo not given) | x | n | x | x | x | x
Cc1cc(C)n(CC(=O)O)n1 | u | n | u | n | n | n
Cn1c(=O)c2c(n(Cc3ccccc3)c1=O)NC(=O)C2CC(=O)O (stereo not given) | n | n | 45µM | x | n | n
O=C(CCN1C(=O)/C(=C/c2ccccc2F)SC1=S)Nc1cccnc1 | u | n | x | x | 1.1µM | n
Cc1sc(-c2cccnc2)nc1OC(=O)C1CC1 | n | u | 20µM | n | n | n
CC1=NN(C(N)=S)C(=O)C1N=Nc1ccccc1Cl (stereo not given) | n | n | n[0.501 µM] | n[2.29 µM] | n | n
O=C(c1ccc(-c2ccc(Cl)cc2)o1)N1CCN(c2ccc([N+](=O)[O-])cc2Cl)CC1 | n | n | u | n | n | u
Cc1cccc(C(=O)Nc2nnc(-c3cccnc3)o2)c1 | u | n | n | x | 50.1µM | n
O=S(=O)(c1cccc(C(F)(F)F)c1)N1CCN(CC(O)COCc2ccccc2)CC1 (stereo not given) | 13µM | x | x | n | x | u
Cc1ccc(S(=O)(=O)CCC(=O)Nc2sccc2C#N)cc1 | n | x | 25µM | n | n | n
O=C(Nc1ccccc1)C12CC1/C(=N\O)c1ccccc1O2 (stereo not given) | x | n | n | x | x | x
CN1c2ccccc2C(C)(C)C12C=Cc1cc(O)ccc1O2 (stereo not given) | 45µM | n | x | n | 45µM | u
CCn1c2c(c(=O)n3ncc(C(=O)Nc4cc(Cl)ccc4OC)c13)CN(Cc1ccc(OC)cc1)CC2 | n | x | n | x | n | n
CCS(=O)(=O)N1CCN(S(=O)(=O)c2ccc(Cl)s2)CC1 | n | n | 16µM | x | 50µM | n
CC1CCc2onc(C(=O)N3CCN(c4ccccc4)CC3)c2C1 (stereo not given) | n | x | n | x | n | n
Cc1ccc(S(=O)(=O)c2nc(-c3ccccc3)oc2N2CCN(c3ccccc3)CC2)cc1 | n | x | n | x | n | n
O=C1OCCN1c1c(-c2ccccc2)c(-c2cccs2)nc2c(-c3ccccc3)cccc12 | n | n | 40µM | n | n | n
Nc1[nH]n2c(=O)cc(-c3ccccc3)nc2c1N=Nc1ccc(S(N)(=O)=O)cc1 | u | n | 35.5µM | n | u | n
CCc1[nH]c(=S)c(C#N)c2c1CCCC2 | 14µM | u | 3.2µM | n | n | u
CCOc1ccccc1OCCOCCN1CCN(Cc2ccccc2)CC1 | 0.79µM | 79µM | x | n | 18µM | u
O=S(=O)(O)c1ccc(N=Nc2ccccc2)cc1 | n | n | u | n | n | n
Cc1ccc(C2(C)NC(=O)N(CC(=O)Nc3cc(S(=O)(=O)N(C)C)ccc3C)C2=O)cc1 (stereo not given) | n | n | n | x | n | n
C=CC(=O)Nc1ccc(N(C)c2ccnc(Nc3ccc(N4CCN(C)CC4)cc3)n2)cc1 | 35.5µM | x | x | u | x | u
Cc1ccoc1C(=O)NCCNc1ccc(Cl)cc1[N+](=O)[O-] | u | n | 18µM | n | 45µM | u
O=[N+]([O-])c1cccc(C=Nc2cc3c(cc2Br)OCCO3)c1 | u | n | 50µM | n | u | n

High-throughput results from PubChem BioAssay.
